# Only some compounds are listed: those with a hit (about 10% of all), similar ones and a draw of the others.
# G9a block: qHTS Assay for Inhibitors of Histone Lysine Methyltransferase G9a | Histone-lysine N-methyltransferase EHMT2 (Homo sapiens), Q96KQ7 | G9a H3K9 monomethylation, AlphaScreen, 2 h | Potency, µM (doses to about 102 µM), for the others: top-dose activity, negative = inhibition, most hits filed as inhibitors | hit rate 8.8% among 350,000; further: potency means the concentration at half of the fitted maximal effect; on the % scale 0 is the no-effect control and ±100 the full control effect; nearly all actives have a fitted effect of over 75% in size
#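 Enzyme 20 nM + cpd, 15 min RT; add b-H3K9 pep 500 nM / SAM 20 uM; 2 h RT; anti-H3K9me1 Ab 0.5 ug/mL + SA donor / anti-rabbit acceptor beads 20 ug/mL each, 10 min; AlphaScreen read.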
# Six1-Eya2 blk: qHTS Assay for Inhibitors of the Six1/Eya2 Interaction. hit rate 0.56% among 360,000. AID 651725, 2012. Homeobox protein SIX1 (Homo sapiens) + Protein phosphatase EYA2 (Homo sapiens), …. AlphaScreen GST-Six1/His-Eya2 binding, biochemical; hits give low values. activity change, % (concentration not given with the values); in the data active means activity change below about -65%; inconclusive means mostly about -30% to -63%; further: on the % scale 0 is the no-effect control and ±100 the full control effect
#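 Compounds are tested against tagged Six1 and Eya2 proteins bridged by glutathione donor and nickel acceptor beads; after a one-hour incubation at 37 °C without light, AlphaScreen emission is recorded.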
# CtBP-E1A inh: qHTS Assay for Inhibitors of the CtBP/E1A Interaction. CtBP / adenovirus E1A interaction (AlphaScreen). AlphaScreen GST-E1A/His-CtBP binding, 1536-well; hits give low values. activity change, % (concentration not given with the values). hit rate 0.49% among 340,000; in the data active means activity change below about -65%; inconclusive means mostly about -30% to -63%; further: on the % scale 0 is the no-effect control and ±100 the full control effect
#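 AlphaScreen with 125 nM GST-E1A and 125 nM His-CtBP (5X stocks) in Tris pH 8.0, 300 mM NaCl, BSA, Tween 20, TCEP. Compounds preincubated 2 h at 37 deg C, then glutathione donor/nickel acceptor beads added for 1 h at 37 deg C in dark.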
# BAZ2B block: qHTS Assay for Inhibitors of BAZ2B; Potency, µM (titrated, usually from 114 µM), inactives show top-dose activity change, negative = inhibition, most hits filed as inhibitors; Bromodomain adjacent to zinc finger domain protein 2B (Homo sapiens), Q9UIF8; AID 504333, 2011; hit rate 4.4% among 360,000; AlphaScreen BAZ2B-H3K14Ac peptide displacement; further: potency means the concentration at half of the fitted maximal effect; on the % scale 0 is the no-effect control and ±100 the full control effect; nearly all actives have a fitted effect of over 60% in size
#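 Compounds, titrated to a top concentration of 110 uM, were incubated 30 min at room temperature with preformed BAZ2B/acetyl-K14 H3 peptide complex (50 nM each). Proximity signal was measured by AlphaScreen after 20 min with beads.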
# HP1b binding inh: HTS for Inhibitors of HP1-beta Chromodomain Interactions with Methylated Histone Tails; Chromobox protein homolog 1 (Homo sapiens), P83916; AID 540317, 2011; Potency, µM (titrated, usually from 114 µM), inactives show at the highest dose activity change, negative = inhibition, most hits filed as inhibitors; hit rate 0.56% among 390,000; AlphaScreen HP1-beta / biotin-H3K9me3 peptide binding; further: potency means the concentration at half of the fitted maximal effect; nearly all actives have a fitted effect of over 70% in size
#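 AlphaScreen: HP1-beta (50 nM) preformed 30 min with biotin-H3(1-18)K9me3 peptide (50 nM) in PBS pH 7.4, 0.01% Tween-20. Compound added for 30 min at RT, then streptavidin donor/nickel chelate acceptor beads (10 ug/mL) for 30 min.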
# JMJD2A Tudor: qHTS Assay for Inhibitors of JMJD2A-Tudor Domain | AlphaScreen JMJD2A-Tudor / H3K4me3 peptide binding | Potency, µM (titrated, usually from 114 µM), without a hit: at the top dose activity change, negative = inhibition, usual class: inhibitors | hit rate 4.4% among 390,000; further: potency means the concentration at half of the fitted maximal effect; on the % scale 0 is the no-effect control and ±100 the full control effect; nearly all actives have a fitted effect of over 50% in size
# * hit, by the source's call; ? = inconclusive; . = no result shown; [ ] = remark or other dose. Unless noted, the call rests on the fitted dose curve; in most records, active means well fitted inhibition curve with a large enough effect; inconclusive means small, poorly fitted or top-dose-only effect; inactive means no such curve, though single readings can be large or run the other way.
SMILES,G9a block,Six1-Eya2 blk,CtBP-E1A inh,BAZ2B block,HP1b binding inh,JMJD2A Tudor
O=C(c1ccco1)N1CCN(C(=O)c2cc(-c3ccccc3)nc3ccccc23)CC1,-15%[59 µM],-9,-14,-4%[57.1 µM],-2%,?
O=C(CO/N=C/c1ccc(OC(F)F)cc1)N1CCc2ccccc21,-1%[59 µM],13,2,7%,22%,-10%
S=c1[nH]c2ccc(Cl)cc2[nH]1,1.6µM*,0,3,7%,?,45µM*
COc1ccccc1N1CCN(C(=O)c2ccc([N+](=O)[O-])s2)CC1,45µM*,1,-20,-5%,-4%,-20%
O=C(c1ccc(S(=O)(=O)N2CCC(c3nc4ccccc4s3)CC2)cc1)N1CCOCC1,40µM*,-1,-7,5%,6%,-15%
N#Cc1c(NC(=O)C2CC2)sc2c1CCCCC2,89µM*,-10,-4,-35%,5%,-3%
CCc1ccc(NC(=O)CCc2nc3sc4c(c3c(=O)[nH]2)CCCC4)cc1,-34%,3,5,-37%,30%,-30%
N#Cc1nc(-c2ccc(COc3ccc(Cl)cc3)o2)oc1N1CCN(c2ccccc2)CC1,-8%[59 µM],.,.,-8%,11%,-17%
CCOC(=O)c1c(N)sc2c1CCN(Cc1ccccc1)C2,10µM*,.,.,.,.,.
Cc1ccc(S(=O)(=O)Nc2cccc3cccnc23)c([N+](=O)[O-])c1,6%,-91*,-80*,45µM*,-7%,?
CCOC(=O)c1cnc2ccc(C(=O)OC)cc2c1Nc1ccc(N2CCOCC2)cc1,13µM*,.,.,18µM*,?,50µM*
O=S(=O)(c1cccc(Cl)c1Cl)N1CCN(C(=S)NCCCN2CCOCC2)CC1,35µM*,0,-5,50µM*,28µM*,1.6µM*
O=C(NCCc1ccccc1)c1cnc2ccccc2n1,25%,2,-3,10%,19%,-19%
CCC(=O)N[C@@H]1CC(C(C)(C)NC(=O)CC)CC=C1C (stereo not given in full),-41%,-2,0,-2%,-12%,50µM*
Cc1cc(C)n(-c2cccc(F)n2)n1,13%,3,2,-11%,43%,9%
COC(=O)c1c(C)nc2ccccc2c1C(=O)O,-39%,6,7,-38%,11%,-12%
Cc1ccc(Nc2c(-c3cccc(Cl)c3)nc3cccc(C)n23)cc1,?,.,.,?,-37%,?
COc1ccc(Cl)cc1-n1nnc(-c2nsc(NC(=O)c3ccccc3Cl)n2)c1C,2%[59 µM],.,.,15%,30%,-2%
COc1ccccc1NC(=O)C(OC(=O)CNC(=O)c1ccccc1)c1ccccc1 (stereo not given),.,.,.,.,.,-19%
NC(=O)CNc1n[nH]c(=S)[nH]c1=O,.,-8,0,-5%,-4%,20µM*
COc1ccc(S(=O)(=O)Nc2ccc3c(c2)OCO3)cc1,2%[59 µM],2,4,-10%,19%,-15%
COc1ccc(N2CC(C(=O)N/N=C/c3cc([N+](=O)[O-])ccc3O)CC2=O)cc1 (stereo not given),-37%,-90*,-77*,35µM*,47%,79µM*
O=[N+]([O-])c1ccc(O)c(C=NNc2ccc(S(=O)(=O)O)cc2)c1,.,?,-3,.,-7%[57 µM],79µM*
COc1ccc(NC(=S)Nc2ccccc2F)c(OC)c1,11%,-8,2,-2%,14%,-11%
COc1nsnc1NS(=O)(=O)c1ccc(NC(=S)NC(=O)c2cccnc2)cc1,.,-1,0,?,?,11µM*
SMILES,G9a block,Six1-Eya2 blk,CtBP-E1A inh,BAZ2B block,HP1b binding inh,JMJD2A Tudor
Cn1cccc1Cc1nnc(SCC(=O)Nc2ccccc2F)n1CCc1ccccc1,45µM*,-3,-11,?,-11%,?
Cc1cc(OCC(=O)OCC(=O)N2CCCCC2)ccc1Cl,.,5,0,.,.,.
O=C(O)c1ccccc1SCc1cn2cc(Br)ccc2n1,?,5,-5,-25%,61%,-10%
CCC(Cc1ccccc1)NCc1c(C(=O)O)c(C)n(Cc2ccccc2)c1C (stereo not given),?,-7,0,-16%,29%,-22%
CCOC(=O)C1CCN(C(=O)c2cc3cc4ccc(C)cc4nc3o2)CC1,79µM*,10,4,-9%,39%,-13%
S=c1[nH]c2ccc3ccccc3c2[nH]1,.,5,-5,?,25%,-16%
O=C(CN(Cc1ccccc1)C(=O)CSc1nnc(COc2ccccc2)o1)NC1CCCC1,10µM*,2,6,-2%,-8%,-12%
O=C(O)COc1ccc(/C=C/c2ccc3cccc([N+](=O)[O-])c3n2)cc1,28µM*,?,-22,56µM*,?,?
CC1C(=O)N2CCCc3cc(S(=O)(=O)Nc4ccccc4C(N)=O)cc1c32 (stereo not given),45µM*,7,0,-1%,11%,-10%
CCN1CCN(c2ccc(S(=O)(=O)N3CCCCC3)cc2NC(=O)c2cccc(C(F)(F)F)c2)CC1,13µM*,3,-2,-9%,-11%,-34%
CCCCCC(=O)OCCc1c(C)nc2nc[nH]n2c1=O,6%,12,.,-38%,49%,5%[11.4 µM]
C/C(CCc1oc2ccc(Cl)cc2c1-c1ccc(C)o1)=N\O,?,-12,-10,?,?,89µM*
COc1ccc(OCC(=O)OCC(=O)NCC2CCCCC2)cc1,?,-1,-17,4%,21%,-7%
CC(=O)Oc1ccc2c(=O)c(Oc3ccccc3)coc2c1OC(C)=O,8.9µM*,-8,-6,50µM*,-12%,?
O=C(CSc1ccccc1F)OCC(=O)N1CCN(C(=O)c2ccco2)CC1,?,10,-24,0%,-13%,-15%
COc1cccc(N2CC(NC(=O)C3CC3)CC2=O)c1 (stereo not given),-3%[59 µM],.,.,-1%,31%,2%
